Experimental findings from PubChem BioAssay (EPA / NIEHS) are described below.

Several values for one entry are separate records, joined by “and”; a condition that tells them apart may be missing. Equal values may be shown once. Activity calls are given as the source filed them. How the source made its calls: active means hit-call score of the fitted dose curve at least 0.9, where 1 is the maximum; inactive means score below 0.9.

In general, AC50 refers to the midpoint of the concentration-response curve, whichever way the signal moves.

Assay [1] deals with Bile acid receptor (Homo sapiens) (UniProt Q96RI1). Put plainly: ATG_IR1_CIS: Attagene CIS-FACTORIAL HepG2 Assay for human Nuclear Receptor Subfamily 1 Group H Member 4 (NR1H4), IR1 submotif (AID 2282946). Particulars: IR1 reporter transcription, actives raise or lower the signal. An outline of the steps: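 Transient MRTU transfection, HepG2; 24 h dosing; RNA → RT-PCR → 6-FAM primer extension → HpaI digest → capillary electrophoresis fluorescence. Gain/loss of signal fitted relative to DMSO.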

Assay [2] is described as follows: ATG_GRE_CIS: Attagene CIS-FACTORIAL HepG2 Assay for human Glucocorticoid Response Elements (GRE) (AID 2282947). The note with it: HepG2 GRE cis-reporter, Attagene multiplex mRNA; actives raise or lower the signal. An outline of the steps:
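Following 24 h chemical exposure of transiently transfected HepG2 cells, total RNA was reverse-transcribed and reporter cDNA amplified, fluorescently labelled and sized by capillary electrophoresis. Signal gain or loss was fitted relative to DMSO vehicle.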

Assay [3] in a line: ATG_ISRE_CIS: Attagene CIS-FACTORIAL HepG2 Assay for human Interferon Regulatory Factor 1 (IRF1) binding to an Interferon-Stimulated Response Element (ISRE) (AID 2282948). Particulars: HepG2 ISRE cis-reporter (Attagene), mRNA transcription readout; actives raise or lower the signal. An outline of the steps: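 Quantitation relies on labelled RT-PCR fragments separated by capillary electrophoresis. Human HepG2 cells bearing cis-promoter reporter constructs were treated 24 h; DMSO served as baseline for bidirectional fitting.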

The nature of assay [4]: ATG_M_32_CIS: Attagene CIS-FACTORIAL HepG2 Assay for M32 Transcription Factor (Internal Marker) (AID 2282949).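 Further: background control marker of the multiplexed CIS panel rather than a real target.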 The note with it: HepG2 Attagene cis-factorial M32 reporter, mRNA; actives raise or lower the signal. An outline of the steps:
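Fluorescent capillary electrophoresis peaks of HpaI-digested, FAM-labelled RT-PCR reporter products give the signal. Source: transiently transfected human liver HepG2 cells, 24 h after chemical dosing; bidirectional fitting against DMSO.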

A short description of assay [5]: ATG_M_06_CIS: Attagene CIS-FACTORIAL HepG2 Assay for M06 Transcription Factor (Internal Marker) (AID 2282950). Particulars: HepG2 Attagene CIS-FACTORIAL M06 internal marker reporter; actives raise or lower the signal. An outline of the steps: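 Fluorescence-labelled RT-PCR products from cis-promoter reporter units, cut with HpaI and resolved by capillary electrophoresis, give the signal. Cells are human HepG2, dosed for 24 h. Serves as background control, fitted relative to DMSO.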

Assay [6] concerns the target Hypoxia-inducible factor 1-alpha (Homo sapiens) (UniProt Q16665). As to the kind of experiment: ATG_HIF1a_CIS: Attagene CIS-FACTORIAL HepG2 Assay for human Hypoxia Inducible Factor 1 (HIF1A) (AID 2282951). Particulars: HepG2 Attagene cis-factorial HIF1a reporter transcription; actives raise or lower the signal. An outline of the steps:
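Fluorescence intensity of capillary-separated, 6-FAM-labelled reporter amplicons gives mRNA induction in HepG2 cells carrying transfected cis-promoter reporter units; cells exposed 24 h, responses fitted up or down from DMSO.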

Assay [7] has as its target Hepatocyte nuclear factor 6 (Homo sapiens) (UniProt Q9UBC0). Put plainly: ATG_HNF6_CIS: Attagene CIS-FACTORIAL HepG2 Assay for human Hepatocyte Nuclear Factor 6 (HNF6) (AID 2282952). The note with it: HepG2 Attagene cis-factorial HNF6 reporter transcription; actives raise or lower the signal. An outline of the steps:
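Transiently transfected HepG2 cells expressing cis-regulated reporter transcription units were exposed to chemical for 24 h in a 24-well format. Reporter transcript abundance was determined by fluorescence capillary electrophoresis.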

Assay [8] deals with Heat shock factor protein 1 (Homo sapiens) (UniProt Q00613). Put plainly: ATG_HSE_CIS: Attagene CIS-FACTORIAL HepG2 Assay for human Heat Shock Transcription Factor 1 (HSE) (AID 2282953). Particulars: HepG2 HSE cis-reporter, Attagene RNA transcription; actives raise or lower the signal. A digest of the protocol:
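After a 24 h incubation with test chemical, transfected HepG2 cells were harvested for RNA; reporter transcripts were measured by RT-PCR and capillary electrophoresis. Values reflect gain or loss of signal relative to DMSO.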

Assay [9] can be described thus: ATG_MRE_CIS: Attagene CIS-FACTORIAL HepG2 Assay for human Metal Responsive Element (MRE) (AID 2282954). Particulars: HepG2 MRE cis-reporter transcription, Attagene multiplex; actives raise or lower the signal. An outline of the steps:
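Step one: transfect HepG2 with cis-regulated reporter units. Step two: dose 24 h. Step three: isolate RNA, RT-PCR, 6-FAM label, HpaI digest, capillary electrophoresis. Fit bidirectionally to DMSO.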

A short description of assay [10]: ATG_PBREM_CIS: Attagene CIS-FACTORIAL HepG2 Assay for human Phenobarbital-responsive Enhancer Module (PBREM) (AID 2282955). Particulars: HepG2 PBREM cis-reporter, Attagene multiplexed transcription; actives raise or lower the signal. An outline of the steps:
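Cells were transfected with cis-element reporter units and treated for 24 h, after which RNA was extracted and reporter transcripts measured by RT-PCR and capillary electrophoresis.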

The target in assay [11] is Paired box protein Pax-6 (Homo sapiens) (UniProt P26367). Put plainly: ATG_Pax6_CIS: Attagene CIS-FACTORIAL HepG2 Assay for human Paired Box 6 (PAX6) (AID 2282956). The note with it: HepG2 CIS-FACTORIAL PAX6 reporter transcription, RNA readout; actives raise or lower the signal. A digest of the protocol: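 After twenty-four hours of chemical exposure, transfected HepG2 cells are harvested for RNA. Cis-promoter reporter transcripts are amplified, fluorescently labelled and sized by capillary electrophoresis, with gain and loss of signal scored against DMSO.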

A short description of assay [12]: ATG_PXRE_CIS: Attagene CIS-FACTORIAL HepG2 Assay for human Pregnane X Receptor Element (PXRE) (AID 2282957). Particulars: HepG2 Attagene CIS-FACTORIAL PXRE reporter, mRNA; actives raise or lower the signal. A digest of the protocol:
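Cis-element reporter mRNA in human hepatoma HepG2 cells is measured 24 h post-dosing by RT-PCR, primer-extension labeling and capillary electrophoresis; gain or loss of signal is fitted relative to DMSO.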

Assay [13] can be described thus: ATG_PPRE_CIS: Attagene CIS-FACTORIAL HepG2 Assay for human Peroxisome Proliferator-activated Response Element (PPRE) (AID 2282958). The note with it: HepG2 PPRE cis-element reporter, Attagene transcription factor profiling; actives raise or lower the signal. An outline of the steps: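 In this cell-based multiplex, a PPRE cis element drives a reporter sequence in transiently transfected HepG2 cells. Following 24 h treatment, labeled cDNA amplicons are sized and quantified by capillary electrophoresis, with DMSO defining baseline.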

Assay [14] in a line: ATG_RORE_CIS: Attagene CIS-FACTORIAL HepG2 Assay for human RAR-related Orphan Receptor Element (RORE) (AID 2282959). Particulars: HepG2 Attagene cis-factorial RORE reporter, mRNA; actives raise or lower the signal. A digest of the protocol:
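Endogenous factor activity at a cis response element is read as reporter transcript levels in HepG2 cells, 24 h post-dose. Transcripts are quantified by RT-PCR with capillary electrophoresis, and data fitted in both directions against DMSO.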

Assay [15] is described as follows: ATG_Sox_CIS: Attagene CIS-FACTORIAL HepG2 Assay for human SRY-box transcription factor (SOX) (AID 2282960). Particulars: HepG2 Attagene cis-factorial SOX reporter, mRNA; actives raise or lower the signal. A digest of the protocol:
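Measures mRNA induction of a SOX1-associated reporter in HepG2 after 24 h dosing. Fluorescently labelled RT-PCR fragments are separated by capillary electrophoresis, and gain or loss relative to DMSO control is fitted.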

In assay [16] the target is Transcription factor Sp1 (Homo sapiens) (UniProt P08047). As to the kind of experiment: ATG_Sp1_CIS: Attagene CIS-FACTORIAL HepG2 Assay for human Specificity Protein 1 (Sp1) (AID 2282961). The note with it: HepG2 Sp1 cis-reporter transcription, actives raise or lower the signal. An outline of the steps:
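Cells: HepG2, transiently transfected with cis-regulated multiplexed reporters. Exposure: 24 h. Detection: reporter transcripts amplified, fluorescently labeled, restriction-digested and sized by capillary electrophoresis. Analysis: bidirectional fit relative to DMSO.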

Assay [17] can be described thus: ATG_SREBP_CIS: Attagene CIS-FACTORIAL HepG2 Assay for human Sterol Regulatory Element Binding (SREBP) (AID 2282962). Particulars: HepG2 Attagene cis-factorial SREBP reporter, mRNA; actives raise or lower the signal. A digest of the protocol: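 Twenty-four hours after chemical dosing of transfected HepG2 cultures, reporter RNA was converted to cDNA, amplified, end-labelled with 6-FAM and resolved by capillary electrophoresis. Responses were fitted relative to DMSO.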

The target of assay [18] is Signal transducer and activator of transcription 3 (Homo sapiens) (UniProt P40763). As to the kind of experiment: ATG_STAT3_CIS: Attagene CIS-FACTORIAL HepG2 Assay for human Signal Transducer and Activator of Transcription 3 (STAT3) (AID 2282963). The note with it: HepG2, Attagene cis-factorial STAT3 reporter transcription; actives raise or lower the signal. A digest of the protocol:
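Transcript-level reporter assay. HepG2 transient MRTU transfection, 24 h exposure, fluorescence detection after RT-PCR and CE; DMSO baseline.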

The nature of assay [19]: ATG_TA_CIS: Attagene CIS-FACTORIAL HepG2 Assay for human TA Basal Promoter (AID 2282964). Particulars: HepG2 Attagene CIS-factorial TA basal promoter reporter; actives raise or lower the signal. A digest of the protocol: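 Multiplexed mRNA reporter assay, HepG2, 24 h. Reporter cDNA amplified, 6-FAM primer-extended, HpaI-cut, CE-sized; DMSO = negative control and baseline.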

Assay [20] is described as follows: ATG_TCF_b_cat_CIS: Attagene CIS-FACTORIAL HepG2 Assay for human T-Cell-Factor with beta-catenin (TCF/b-cat) (AID 2282965). Particulars: HepG2 TCF/beta-catenin cis-reporter transcription, actives raise or lower the signal. A digest of the protocol:
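HepG2 cells transiently transfected with multiple cis-promoter-regulated reporter transcription units, so endogenous transcription factor activity is measured. Reporter mRNA read 24 hours after dosing by RT-PCR, fluorescent labelling and capillary electrophoresis; bidirectional fitting against DMSO.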

Chain of Signal transducer and activator of transcription 3 (Homo sapiens) (P40763 whole entry, looked up): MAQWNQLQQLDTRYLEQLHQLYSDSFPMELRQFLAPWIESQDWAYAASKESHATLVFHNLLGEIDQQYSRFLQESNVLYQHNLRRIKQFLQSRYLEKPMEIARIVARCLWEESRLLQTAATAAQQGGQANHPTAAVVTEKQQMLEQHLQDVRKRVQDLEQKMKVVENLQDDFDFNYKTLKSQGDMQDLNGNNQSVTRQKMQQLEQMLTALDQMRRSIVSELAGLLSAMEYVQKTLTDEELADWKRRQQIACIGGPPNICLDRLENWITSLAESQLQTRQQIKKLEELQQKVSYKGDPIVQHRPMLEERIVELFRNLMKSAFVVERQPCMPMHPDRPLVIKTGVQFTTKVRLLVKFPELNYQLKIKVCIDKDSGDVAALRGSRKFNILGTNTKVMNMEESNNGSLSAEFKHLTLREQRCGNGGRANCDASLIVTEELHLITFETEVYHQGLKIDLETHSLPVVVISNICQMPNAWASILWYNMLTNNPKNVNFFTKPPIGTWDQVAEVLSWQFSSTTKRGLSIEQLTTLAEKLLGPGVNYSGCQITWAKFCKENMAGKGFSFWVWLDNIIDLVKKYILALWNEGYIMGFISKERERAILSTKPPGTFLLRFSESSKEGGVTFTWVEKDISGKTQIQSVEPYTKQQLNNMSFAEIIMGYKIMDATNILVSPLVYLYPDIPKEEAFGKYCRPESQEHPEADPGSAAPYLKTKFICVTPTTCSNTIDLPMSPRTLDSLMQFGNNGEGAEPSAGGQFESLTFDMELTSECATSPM
Chain of Hypoxia-inducible factor 1-alpha (Homo sapiens) (Q16665 whole entry, looked up): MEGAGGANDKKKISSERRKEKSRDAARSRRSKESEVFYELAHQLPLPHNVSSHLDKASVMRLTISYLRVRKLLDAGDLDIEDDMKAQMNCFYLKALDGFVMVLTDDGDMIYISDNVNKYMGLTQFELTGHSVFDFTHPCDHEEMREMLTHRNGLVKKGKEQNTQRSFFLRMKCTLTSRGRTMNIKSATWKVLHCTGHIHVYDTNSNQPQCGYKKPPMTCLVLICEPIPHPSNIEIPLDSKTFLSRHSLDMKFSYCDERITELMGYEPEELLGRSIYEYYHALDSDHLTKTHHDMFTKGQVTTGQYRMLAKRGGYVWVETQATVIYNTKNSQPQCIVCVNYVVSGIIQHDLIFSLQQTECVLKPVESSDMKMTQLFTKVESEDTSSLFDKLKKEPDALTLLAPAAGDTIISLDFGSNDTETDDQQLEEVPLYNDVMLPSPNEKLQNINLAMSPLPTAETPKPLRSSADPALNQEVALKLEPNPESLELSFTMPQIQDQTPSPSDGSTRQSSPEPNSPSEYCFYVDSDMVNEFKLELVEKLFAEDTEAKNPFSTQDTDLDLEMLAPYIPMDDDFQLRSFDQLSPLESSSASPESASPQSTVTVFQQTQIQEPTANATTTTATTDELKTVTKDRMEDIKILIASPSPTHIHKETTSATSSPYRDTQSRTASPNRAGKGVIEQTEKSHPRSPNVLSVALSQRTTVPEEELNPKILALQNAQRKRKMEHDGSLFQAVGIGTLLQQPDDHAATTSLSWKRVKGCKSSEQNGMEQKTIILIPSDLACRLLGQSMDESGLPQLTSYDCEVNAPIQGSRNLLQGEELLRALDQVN
Chain of Transcription factor Sp1 (Homo sapiens) (P08047 whole entry, looked up): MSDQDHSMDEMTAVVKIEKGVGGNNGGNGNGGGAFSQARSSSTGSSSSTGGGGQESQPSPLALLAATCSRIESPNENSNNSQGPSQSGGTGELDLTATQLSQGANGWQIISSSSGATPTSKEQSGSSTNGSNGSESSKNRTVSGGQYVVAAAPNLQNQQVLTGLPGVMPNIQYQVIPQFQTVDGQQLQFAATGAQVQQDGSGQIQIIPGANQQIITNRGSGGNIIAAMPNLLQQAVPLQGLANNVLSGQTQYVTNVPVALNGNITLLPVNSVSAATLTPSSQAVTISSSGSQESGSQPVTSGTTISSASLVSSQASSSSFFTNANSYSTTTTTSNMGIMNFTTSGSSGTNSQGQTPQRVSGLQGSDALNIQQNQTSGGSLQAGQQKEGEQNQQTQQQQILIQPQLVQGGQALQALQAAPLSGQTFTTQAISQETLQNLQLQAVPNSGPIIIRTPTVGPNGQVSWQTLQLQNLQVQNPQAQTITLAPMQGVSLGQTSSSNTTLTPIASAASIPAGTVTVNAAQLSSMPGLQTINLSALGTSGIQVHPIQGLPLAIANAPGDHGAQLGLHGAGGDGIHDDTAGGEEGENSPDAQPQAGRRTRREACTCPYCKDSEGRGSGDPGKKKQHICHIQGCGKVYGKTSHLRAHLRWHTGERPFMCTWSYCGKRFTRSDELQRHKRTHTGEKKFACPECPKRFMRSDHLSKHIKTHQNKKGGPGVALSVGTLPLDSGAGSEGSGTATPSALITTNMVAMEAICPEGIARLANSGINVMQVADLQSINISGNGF
Chain of Paired box protein Pax-6 (Homo sapiens) (P26367 whole entry, looked up): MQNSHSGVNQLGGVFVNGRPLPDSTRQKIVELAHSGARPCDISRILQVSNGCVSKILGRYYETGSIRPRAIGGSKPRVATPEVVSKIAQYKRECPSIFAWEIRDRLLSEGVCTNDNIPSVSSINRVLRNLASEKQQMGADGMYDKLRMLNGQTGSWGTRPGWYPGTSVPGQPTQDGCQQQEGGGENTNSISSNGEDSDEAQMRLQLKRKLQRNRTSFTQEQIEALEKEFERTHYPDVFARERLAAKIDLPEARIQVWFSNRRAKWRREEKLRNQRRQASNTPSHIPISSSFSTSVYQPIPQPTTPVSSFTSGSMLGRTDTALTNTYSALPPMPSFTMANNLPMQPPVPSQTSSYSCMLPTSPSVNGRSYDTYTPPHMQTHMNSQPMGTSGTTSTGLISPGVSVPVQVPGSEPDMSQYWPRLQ
Chain of Bile acid receptor (Homo sapiens) (Q96RI1 whole entry, looked up): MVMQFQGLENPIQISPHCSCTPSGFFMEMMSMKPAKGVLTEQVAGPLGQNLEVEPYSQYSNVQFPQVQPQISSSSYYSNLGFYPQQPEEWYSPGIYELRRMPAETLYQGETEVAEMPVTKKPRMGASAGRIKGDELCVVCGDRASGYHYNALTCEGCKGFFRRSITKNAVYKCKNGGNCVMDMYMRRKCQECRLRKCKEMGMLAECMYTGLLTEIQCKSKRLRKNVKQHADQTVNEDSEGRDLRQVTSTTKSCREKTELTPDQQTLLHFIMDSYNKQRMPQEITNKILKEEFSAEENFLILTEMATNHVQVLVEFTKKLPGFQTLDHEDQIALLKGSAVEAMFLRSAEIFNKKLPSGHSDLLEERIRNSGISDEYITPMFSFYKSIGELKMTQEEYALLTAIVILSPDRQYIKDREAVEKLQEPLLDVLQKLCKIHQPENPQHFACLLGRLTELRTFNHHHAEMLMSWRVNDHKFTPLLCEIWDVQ
Chain of Heat shock factor protein 1 (Homo sapiens) (Q00613 whole entry, looked up): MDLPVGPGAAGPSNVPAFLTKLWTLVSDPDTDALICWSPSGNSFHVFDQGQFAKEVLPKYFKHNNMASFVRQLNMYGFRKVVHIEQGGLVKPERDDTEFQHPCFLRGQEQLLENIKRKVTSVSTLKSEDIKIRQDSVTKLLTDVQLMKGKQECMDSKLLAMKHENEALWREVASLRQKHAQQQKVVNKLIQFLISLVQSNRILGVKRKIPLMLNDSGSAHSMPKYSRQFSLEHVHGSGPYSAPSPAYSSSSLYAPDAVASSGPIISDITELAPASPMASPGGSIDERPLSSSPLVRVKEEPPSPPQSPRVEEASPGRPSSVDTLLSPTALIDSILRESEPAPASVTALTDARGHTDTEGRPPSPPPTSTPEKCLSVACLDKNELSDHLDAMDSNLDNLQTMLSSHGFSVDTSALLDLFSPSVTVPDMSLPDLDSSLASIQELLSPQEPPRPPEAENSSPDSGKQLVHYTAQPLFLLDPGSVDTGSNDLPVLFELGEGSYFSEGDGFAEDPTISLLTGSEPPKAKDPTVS
Chain of Hepatocyte nuclear factor 6 (Homo sapiens) (Q9UBC0 whole entry, looked up): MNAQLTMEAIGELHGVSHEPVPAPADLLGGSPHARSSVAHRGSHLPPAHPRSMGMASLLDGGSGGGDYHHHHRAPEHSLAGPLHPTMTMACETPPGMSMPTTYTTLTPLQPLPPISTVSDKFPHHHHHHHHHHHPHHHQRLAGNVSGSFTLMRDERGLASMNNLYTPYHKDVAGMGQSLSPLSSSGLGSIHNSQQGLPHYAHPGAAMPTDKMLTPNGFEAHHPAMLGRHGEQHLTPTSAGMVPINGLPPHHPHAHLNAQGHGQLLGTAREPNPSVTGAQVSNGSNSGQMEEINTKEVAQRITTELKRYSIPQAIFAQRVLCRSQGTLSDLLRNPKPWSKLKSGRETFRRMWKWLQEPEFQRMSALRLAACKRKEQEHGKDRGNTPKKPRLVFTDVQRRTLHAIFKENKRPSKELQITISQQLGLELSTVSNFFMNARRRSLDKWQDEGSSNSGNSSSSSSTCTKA

In the case of `OCC(F)(F)OC(F)(F)C(F)(F)OC(F)(F)CO`, the call in assay [1], in [2], in assay [3], in assay [4], in assay [5] and in assay [6] was inactive. In addition, the compound was classed as inactive in assay [7], in assay [8], in [9], in [10], in [11] and in assay [13]. For the same compound, the result in assay [14], in assay [15], in assay [16], in assay [17], in [18] and in assay [19] was inactive. Moreover, the outcome in assay [20] was inactive. Also, the AC50 in assay [12] was 74.8 µM (active).

For the compound `O=C(O)C(F)(F)OC(F)(F)C(F)(F)OC(F)(F)F`, the compound was classed as inactive in assay [1], in assay [2], in assay [3], in [4], in assay [5] and in assay [6]. Further, the call in assay [7], in assay [8], in assay [9], in [10], in [11] and in [12] was inactive. The compound was called inactive in assay [14], in [15], in assay [16], in assay [17], in [18] and in assay [19]. Further, the compound was called inactive in assay [20]. Besides, in [13], the AC50 was 96.5 µM (active) and 114 µM (active).

As for `Cc1ccc(N)cc1N`, the outcome in assay [1], in assay [2], in assay [3], in [4], in assay [5] and in assay [6] was inactive. Moreover, the result in assay [7], in assay [8], in assay [9], in assay [10], in [11] and in assay [12] was inactive. The outcome in assay [13], in assay [15], in [16], in assay [18], in assay [19] and in [20] was inactive.
